# From PubChem
# Shown is part of a subset that was picked to be rich in hits.
# PDI turbidity: inhibitors of human PDI, primary screen, biochemical, turbidity, single point, plate reader; inhibition, % at 10 µM; Protein disulfide-isomerase (Homo sapiens), P07237; 350,000 tested, 0.052% active; PDI insulin aggregation turbidity, A650, 90 min;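 active means mean inhibition across replicates of 30% or more, whatever share of single replicates reach that level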
# ARNT TACC3 PPI: disruptors of ARNT/TACC3 protein interaction, primary screen, biochemical, AlphaScreen, single concentration | AlphaScreen His-ARNT PAS-B/GST-TACC3 binding, luminescence; TACC3 fragment carries E629A point mutation | inhibition, % at 9.99 µM | 390,000 tested, 0.66% active;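 active means mean inhibition of replicates at least 50% and at least half of replicates each reaching 50%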;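 further: 0% = complete ARNT plus TACC3 wells and 100% = ARNT alone without TACC3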
# PglD inh: C. jejuni PglD acetyltransferase inhibitors, primary screen, biochemical, DTNB colorimetric, single point; UDP-N-acetylbacillosamine N-acetyltransferase PglD (Campylobacter jejuni); purified PglD enzyme, DTNB colorimetric CoA detection; inhibition, % at 12.5 µM; 360,000 tested, 0.098% active; AID 602405, 2012; in the data active means inhibition above about 16%, passing the limit was not always enough
# CendR NRP1 mod: modulators of CendR peptide binding to NRP-1, primary screen, biochemical, fluorescence polarization, uHTS | Neuropilin-1 (Homo sapiens), O14786 | FAM-RPARPAR peptide binding to NRP-1 | inhibition, % at 25 µM | 360,000 tested, 0.85% active;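 active means inhibition or corrected inhibition above about 18%, plus a signal ratio from 0.5 to 1.5, limit read from the data, passing the limit was not always enough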
# ERp5 block: inhibitors of ERp5-driven insulin aggregation, primary screen, biochemical, turbidity, absorbance 650 nm, single point; 90 min; Protein disulfide-isomerase A6 (Homo sapiens), Q15084; 350,000 tested, 0.05% active; inhibition, % at 9.99 µM;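 active means mean replicate inhibition above about 25%, with every replicate also reaching it, limit read from the data, passing the limit was not always enough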
# Target sequence (Q15084 whole entry, looked up): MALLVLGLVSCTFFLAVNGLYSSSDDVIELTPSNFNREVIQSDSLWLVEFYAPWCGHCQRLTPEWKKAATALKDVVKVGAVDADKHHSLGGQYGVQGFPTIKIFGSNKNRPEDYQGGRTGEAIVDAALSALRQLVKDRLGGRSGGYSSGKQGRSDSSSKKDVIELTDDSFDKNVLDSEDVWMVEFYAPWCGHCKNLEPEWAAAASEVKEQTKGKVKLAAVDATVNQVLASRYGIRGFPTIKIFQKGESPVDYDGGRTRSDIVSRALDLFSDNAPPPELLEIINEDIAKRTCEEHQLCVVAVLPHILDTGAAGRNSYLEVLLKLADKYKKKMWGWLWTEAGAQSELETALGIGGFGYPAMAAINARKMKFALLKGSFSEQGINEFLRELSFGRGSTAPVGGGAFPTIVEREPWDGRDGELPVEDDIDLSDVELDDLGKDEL
# ALR inh: inhibitors of human ALR sulfhydryl oxidase, primary screen, biochemical, H2O2 detection, HRP-luminol luminescence, single point | FAD-linked sulfhydryl oxidase ALR (Homo sapiens), P55789 | purified ALR, DTT oxidation | 290,000 tested, 3.8% active | inhibition, % (no concentration beside the values);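 active means mean replicate inhibition above about 79%, with every replicate also reaching it, limit read from the data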
# Target sequence (P55789 whole entry, looked up): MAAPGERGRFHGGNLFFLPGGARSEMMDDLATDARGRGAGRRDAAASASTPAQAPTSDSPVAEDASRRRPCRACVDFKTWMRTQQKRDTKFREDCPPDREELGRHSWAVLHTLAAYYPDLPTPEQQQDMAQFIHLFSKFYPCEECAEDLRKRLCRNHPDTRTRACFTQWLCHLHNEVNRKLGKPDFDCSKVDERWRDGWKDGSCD
# Numbers without * were called inactive; · = no result given.
SMILES,PDI turbidity,ARNT TACC3 PPI,PglD inh,CendR NRP1 mod,ERp5 block,ALR inh
COCC(=O)Nc1ccc2c(c1)OC[C@H](C)N(CCc1ccccc1)C[C@@H](C)[C@@H](OC)CN(C)C2=O,·,1.6,3.9,·,-3.5,·
O=C1OCCC1=Cc1ccccc1,0.8,-3.2,·,-2.9,-0.5,·
CCOC(=O)c1c(NC(=O)/C=C/C(=O)O)sc(C)c1-c1ccc(C(C)(C)C)cc1,13.9,0.4,·,-92.7,0.6,96.6*
C[C@@H]1CN([C@@H](C)CO)S(=O)(=O)c2ccc(-c3cccc(F)c3)cc2O[C@H]1CN(C)C(=O)c1cccc(F)c1,·,-1.7,0.6,·,1.8,·
CC(=O)N1[C@@H]2c3cccc(=O)n3C[C@@H]2[C@@H](CO)[C@@H]1C(=O)N1CCc2ccccc2C1,·,·,·,·,8.1,·
O=S(=O)(c1cc(F)ccc1F)N1CCN(c2ncccn2)CC1,34.1*,-2.3,-3.2,1.2,-1.9,-21.7
CCOc1ccccc1N1CCN(C/C=C/c2ccc(N(C)C)cc2)CC1,1.7,·,4.8,8.1,·,98.6*
CC12CCC(C(=O)NNc3ccccc3)(C(=O)C1=O)C2(C)C (centres undefined),18.9,1.8,-1.2,-4.7,4.9,98.2*
Cc1cc2[nH]c(=O)c(=O)[nH]c2cc1S(=O)(=O)N1CCN(c2ccccc2)CC1,·,·,1.3,-1.2,-4.6,97.0*
Cc1nn(-c2ccccc2)c(N2CCCC2)c1/C=N/NC(=O)C1CC1,2.6,2.7,·,9.8,0.4,·
CC(C)NC(=O)N(C)C[C@@H]1Oc2ncc(C#Cc3ccncc3)cc2C(=O)N([C@@H](C)CO)C[C@H]1C,·,8.3,0.6,·,6.8,·
COc1ccc(NC(=O)Nc2ccc3c(c2)CC(=O)N([C@@H](C)CO)C[C@@H](C)[C@H](CN(C)C)O3)cc1,·,1.1,-0.1,·,-0.8,·
CC(=O)Oc1cc2cccc(OC(C)=O)c(=O)c2c(OC(C)=O)c1OC(C)=O,·,19.9,0.1,30.4*,·,98.6*
COC(=O)C1=C(O)/C(=C\c2ccc(O)c(OC)c2)N=C1C,10.2,-3.9,-1.5,-57.3,·,98.9*
CCn1c(=Nc2ccc(N3CCOCC3)cc2)ccc2ccccc21,2.2,-7.0,1.8,15.5,·,66.8
COc1cc(OC)c2ccc(=O)oc2c1C(CCN1CCCCC1)c1ccc(N(C)C)cc1 (centres undefined),-2.0,13.4,2.1,18.3*,·,98.6*
COC1=C/C(=C/c2c(N)n3c(nc2=O)sc2cc(S(C)(=O)=O)ccc23)C=CC1=O,6.4,-2.3,-4.0,-260.4,-1.6,99.5*
CC(=O)CC(=O)Nc1ccc(Nc2ccccc2)cc1,10.4,1.1,3.6,-5.0,·,99.3*
CCOC(=O)c1ccc(-c2c(-c3cc(OC)c(OC)c(OC)c3)noc2C)cc1F,-6.1,-7.6,-1.0,25.2*,-2.0,-2.2
Cc1cccc(NC(=S)NNC(=O)c2ccc(Br)o2)c1,0.3,8.5,6.9,1.5,·,94.4*
CN1CCN(C(=O)C[C@@H]2CC[C@H]3[C@@H](COc4ccc(NC(=O)c5cccs5)cc4C(=O)N3C)O2)CC1,·,-0.1,-0.8,·,3.1,·
CC(=O)N(C)C[C@@H]1Oc2ncc(C#Cc3cccc(F)c3)cc2C(=O)N([C@@H](C)CO)C[C@@H]1C,·,1.2,-2.4,·,2.4,·
O=C(c1cccc(-c2cccc3nccn23)c1)N1CCOCC1,-1.1,·,-1.0,16.2,-1.7,·
CCN(CC)c1ccc(NC(=O)COC(=O)CSc2ccc(Br)cc2C)cc1,-8.0,-28.1,·,0.3,-1.4,98.9*
C[C@H](CO)N1C[C@H](C)[C@H](CN(C)S(=O)(=O)c2ccccc2)Oc2c(NC(=O)c3ccncc3)cccc2C1=O,·,-6.9,-3.5,·,-0.7,·
SMILES,PDI turbidity,ARNT TACC3 PPI,PglD inh,CendR NRP1 mod,ERp5 block,ALR inh
CC1=C/C(=C/N(C)C)C(=O)O1,7.5,-4.1,·,-6.2,2.9,-5.3
CC1=NN(C(N)=S)C(=O)C1N=Nc1ccccc1C (centres undefined),11.6,-2.1,5.7,7.3,·,0.4
C[C@H]1CN([C@@H](C)CO)C(=O)c2cc(NS(C)(=O)=O)ccc2O[C@H]1CN(C)CC1CC1,·,-0.3,0.1,·,-3.4,·
Cc1cc(-c2ccccc2)nc(N/N=C/c2ccc(O)cc2)n1,5.7,8.0,-2.9,-4.5,1.1,·
C[C@H](CO)N1C[C@H](C)[C@H](CN(C)Cc2ccc(Oc3ccccc3)cc2)Oc2ccc(NC(=O)c3ccncc3)cc2CC1=O,·,·,0.1,·,0.8,·
COc1ccc(NC(=O)N(C)C[C@H]2OCCCC[C@@H](C)Oc3ccc(NS(C)(=O)=O)cc3C(=O)N([C@@H](C)CO)C[C@H]2C)cc1,·,-3.9,0.6,·,-1.8,·
CC(=O)C1=C(c2ccccc2)N(C(C)=O)n2c(C)nnc2S1,-7.2,35.2*,-1.0,-19.8,0.7,98.7*
COc1ccc(CN2C[C@H](O)COC[C@H]3O[C@@H](CC(=O)NCc4ccncn4)CC[C@@H]32)cc1,·,3.2,9.0,·,-2.9,·
CCC(=O)N1C[C@H](C)[C@H](OC)CN(C)C(=O)c2ccc(NC(=O)COC)cc2OC[C@H]1C,·,·,·,·,-3.5,·
COc1cc(OC)c2ccc(=O)oc2c1C(CCN1CCCC(C)C1)c1ccc2c(c1)OCO2 (centres undefined),-0.9,31.6,0.3,-3.3,2.1,-23.7
O=C1OCC/C1=C\c1ccc(O)cc1,9.1,-24.2,2.3,0.4,2.9,98.2*
O=C(CSCc1nc2ccccc2[nH]1)Nc1ccc2ccccc2c1,-3.8,-0.8,-2.8,-6.4,·,98.7*
C(=N\N1CCN(Cc2ccccc2)CC1)/c1ccc(-c2ccccc2)cc1,-5.5,7.5,0.4,3.4,-2.7,-1.7
COc1ccc(NC2CCCN(C(=O)Cn3ccc(C)n3)C2)cc1OC (centres undefined),-7.1,19.4,-5.2,2.9,13.4,99.0*
COc1ccc(NC(=O)Nc2cccc3c2O[C@@H](CN(C)C(=O)Nc2cccc4ccccc24)[C@H](C)CN([C@H](C)CO)C3=O)cc1,·,10.2,-1.2,·,·,·
CC1(C)C2(C#N)C(N)=NC3(OCCO3)C12C#N (centres undefined),2.9,-16.5,-0.5,1.1,·,99.8*
CC1=NN(C(N)=S)C(=O)C1N=Nc1c(Br)cc(Br)cc1Br (centres undefined),-9.1,9.9,-7.6,-3.7,-8.5,97.6*
Cc1ccccc1Nc1cc(=O)oc2ccccc12,1.6,0.6,3.7,22.1*,·,9.6
